Source: PubChem BioAssay
Calls of active or inactive are those of the source. Unless noted, how the calls were made is not given here.

Legend:
[1] = test system: XIP peptide (Xip251-270) binding; test: XIP fragment 251-270 binding compounds – biochemical, small-molecule microarray, fluorescence 635/667 nm, 0.1 µg/mL protein, primary screen (AID 1182); details: fluorescent protein binding, 635 nm, higher = more signal, called active from +8 up or from −8 down
XIP peptide (Xip251-270) = test: compounds binding XIP fragment 251-270 – biochemical, small-molecule microarray, fluorescence 635/667 nm, 0.5 µg/mL protein, primary screen (AID 1183); details: fluorescence 635 nm, higher = more signal
[2] = blood-stage malaria parasite viability loss – strain 3D7, DAPI fluorescence, 100 nL, primary screen (AID 1184);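 further: parasites grown inside human red blood cells in medium with human serum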; details: P. falciparum 3D7 growth, 3 d, higher = more signal
[3] = biological target: Homeobox protein Hox-A13 (Mus musculus) (UniProt Q62424); test: disruptors of Hoxa13 oligonucleotide interaction – biochemical, fluorescence polarization, labeled oligonucleotide, primary screen (AID 1185); details: Hoxa13:DNA binding, 15 min, higher = more signal, called active from +8 up or from −8 down
[4] = blockers of DNA damage checkpoint Chk1 activation – imaging, HeLa, hydroxyurea, phospho-Chk1 antibody, percent positive cells, primary screen (AID 1186); details: hydroxyurea-induced phospho-Chk1 immunofluorescence imaging, higher = more signal
[5] = blockers of DNA damage checkpoint Chk1 activation – imaging, HeLa, hydroxyurea, phospho-Chk1 nuclear intensity, primary screen (AID 1187); details: hydroxyurea-induced phospho-Chk1 immunofluorescence imaging, higher = more signal

Sequence of Homeobox protein Hox-A13 (Mus musculus) (Q62424 whole entry, looked up): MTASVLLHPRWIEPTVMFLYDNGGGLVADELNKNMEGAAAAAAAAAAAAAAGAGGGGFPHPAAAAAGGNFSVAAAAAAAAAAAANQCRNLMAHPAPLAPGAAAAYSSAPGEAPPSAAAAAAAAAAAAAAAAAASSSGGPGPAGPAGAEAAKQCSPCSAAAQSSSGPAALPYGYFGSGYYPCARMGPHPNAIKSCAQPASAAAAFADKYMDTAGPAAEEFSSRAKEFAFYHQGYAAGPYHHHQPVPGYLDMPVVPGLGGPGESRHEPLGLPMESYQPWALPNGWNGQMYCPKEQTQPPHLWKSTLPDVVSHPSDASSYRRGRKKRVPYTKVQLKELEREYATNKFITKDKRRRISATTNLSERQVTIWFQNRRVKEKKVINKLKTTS

| SMILES | composite z-score [1] | composite z-score (XIP peptide (Xip251-270)) | z-score [2] | z-score [3] | z-score [4] | z-score [5] |
| --- | --- | --- | --- | --- | --- | --- |
| COc1ccc([Si](C)(C)[C@H]2[C@H](CC(=O)N(CCO)Cc3ccccc3)O[C@@]3(C(=O)N(C)c4c(Br)cc(C)cc43)[C@@H]2C)cc1 | 0.159 (inactive) | 0.334 | -2.08 | -6.1 (inactive) | -1.82 (inactive) | -1.22 (inactive) |
| C=CCN1C(=O)[C@]2(CCC(=O)OC(C)(C)C)N=C(c3ccc(OCCCO)cc3)O[C@@H]2c2ccccc21 | 0.0041 (inactive) | 0.464 | -1.34 | -2.63 (inactive) | -0.646 (inactive) | -0.541 (inactive) |
| COc1ccc([C@H]2OC[C@@H]3C[C@H](Cc4ccccc4)C(=O)N32)cc1 | -0.299 (inactive) | 0.0713 | 0.877 | -0.716 (inactive) | 0.311 (inactive) | 0.0211 (inactive) |
| N#Cc1ccc(NN2C(C(O)c3ccc(Br)cc3)C=CC3C(=O)N(c4ccccc4)C(=O)C32)cc1 (centres undefined) | 1.13 (inactive) | 0.529 | 0.401 | -3.13 (inactive) | 0.0643 (inactive) | 0.0338 (inactive) |
| CC1CC/C=C\[C@H]2OC34C=CCN(Cc5ccccc5)C(=O)[C@H]3N(C(CO)C(C)C)C(=O)[C@@H]4C2C(=O)O1 (some centres undefined) | 0.0855 (inactive) | -0.555 | 0.597 | -5.14 (inactive) | -0.0785 (inactive) | -0.204 (inactive) |
| Oc1ccc2cc[n+](Cc3cc4c(cc3Br)OCO4)cc2c1 | 0.425 (inactive) | 0.135 | 0.0298 | -8.63 (active) | 0.12 (inactive) | 0.225 (inactive) |
| C=CCOC(=O)[C@@H]1[C@H]2C(=O)O[C@H](c3ccccc3)[C@H](c3ccccc3)N2[C@H](c2ccc(OCCOC(=O)[C@@H]3C[C@@H]4C(=O)N[C@@H](CCCC[N+](C)(C)C)C(=O)N4[C@@H]3c3ccc(O)cc3)cc2)[C@@]12C(=O)Nc1ccc(I)cc12 | 0.481 (inactive) | 0.808 | -1.11 | 6.56 (inactive) | 0.355 (inactive) | 0.521 (inactive) |
| CCCC=C(CCC)[C@@H](NP(=O)(c1ccccc1)c1ccccc1)c1ccc(-c2ccccc2)cc1 | 0.356 (inactive) | 0.42 | 0.0851 | -1.13 (inactive) | 0.175 (inactive) | -0.0233 (inactive) |
| Cc1ccc(C(C)CC(O)C2C=CC3C(=O)N(c4ccccc4)C(=O)C3N2Nc2ccccc2)o1 (centres undefined) | 0.0436 (inactive) | 0.518 | -0.54 | -1.12 (inactive) | -0.179 (inactive) | -0.508 (inactive) |
| O=C1O[C@@H](c2ccccc2)[C@@H](c2ccccc2)N2[C@@H](c3ccc(O)cc3)[C@]3(C(=O)Nc4ccc(C#CCCO)cc43)[C@@H](C(=O)N3CCN(c4ncccn4)CC3)[C@H]12 | 0.678 (inactive) | 0.731 | -2.11 | -2.41 (inactive) | -0.193 (inactive) | 0.058 (inactive) |
| O=C1OCCC=C[C@H]2OC34C=CCN(c5ccc6ccccc6c5)C(=O)[C@H]3N(CCCO)C(=O)[C@@H]4C12 (some centres undefined) | -0.725 (inactive) | -0.617 | -1.83 | -2.31 (inactive) | -0.292 (inactive) | -0.64 (inactive) |
| COC(=O)[C@@]1(Cc2ccc(F)cc2)[C@H]2c3cc(C(=O)N(C)C)n(CCc4ccc(OC)c(Br)c4)c3C[C@H]2CN1C(=O)c1ccccc1 | -0.192 (inactive) | 0.167 | -1.75 | -5.01 (inactive) | -0.316 (inactive) | -0.869 (inactive) |
| CC(C)N1C(=O)C[C@@](C(=O)NC2CC2)(c2ccc([N+](=O)[O-])cc2)[C@H]1c1ccc(CO)cc1 | 0.65 (inactive) | 0.396 | -1.15 | -1.81 (inactive) | 0.254 (inactive) | 0.529 (inactive) |
| C=CC[C@@]1(C(=O)NCCCOC)N=C(c2ccc(OCCCO)cc2)O[C@@H]1c1ccccc1 | 1.42 (inactive) | 0.805 | -1.95 | -4.75 (inactive) | -0.339 (inactive) | -0.343 (inactive) |
| [N-]=[N+]=NCc1ccccc1[C@@H]1OC(c2ccc(OCCCO)cc2)=N[C@]1(CCS(=O)(=O)c1ccccc1)C(=O)O | 0.573 (inactive) | 0.964 | 0.692 | -4.86 (inactive) | 0.162 (inactive) | 0.23 (inactive) |
| CC(C)C(CO)N1C(=O)[C@@H]2[C@H]3C(=O)OCC=C[C@H]3OC23C=CCN(c2ccc(Cl)cc2)C(=O)[C@@H]13 (some centres undefined) | 0.331 (inactive) | -0.202 | -0.485 | -3.03 (inactive) | -0.438 (inactive) | -0.468 (inactive) |
| [N-]=[N+]=Nc1ccccc1C[C@@]1(C(=O)N2CCOCC2)N=C(c2ccc(OCCCO)cc2)O[C@@H]1c1ccccc1 | 0.111 (inactive) | 0.765 | -2.32 | -5.84 (inactive) | -1.05 (inactive) | -1.34 (inactive) |

| SMILES | composite z-score [1] | composite z-score (XIP peptide (Xip251-270)) | z-score [2] | z-score [3] | z-score [4] | z-score [5] |
| --- | --- | --- | --- | --- | --- | --- |
| [N-]=[N+]=Nc1ccccc1C[C@@]1(C(N)=O)N=C(c2ccc(OCCCO)cc2)O[C@@H]1c1ccccc1N=[N+]=[N-] | 1.28 (inactive) | 0.763 | -2.67 | -5.05 (inactive) | -0.0618 (inactive) | 0.233 (inactive) |
| CCCCC(CC)C(O)C1C=CC2C(=O)N(c3ccccc3)C(=O)C2N1Nc1ccc(C#N)cc1 (centres undefined) | 0.742 (inactive) | 0.784 | 0.128 | -1.83 (inactive) | -0.185 (inactive) | -0.153 (inactive) |
| COc1cc(OC)c(C(O)C2C=CC3C(=O)N(Cc4ccccc4)C(=O)C3N2n2cnnc2)cc1Br (centres undefined) | 0.236 (inactive) | 0.0481 | -0.976 | 0.767 (inactive) | 0.0176 (inactive) | 0.301 (inactive) |
| C[N+](C)(C)CCCCCCNC(=O)[C@@H]1C[C@@H]2C(=O)N3CCC[C@H]3C(=O)N2[C@@H]1c1ccc(O)cc1 | 0.45 (inactive) | 0.723 | 0.0301 | -1.82 (inactive) | -0.265 (inactive) | 0.127 (inactive) |
| COc1cc2c(cc1O)C(C1CC1)N(C)CC2 (centres undefined) | -0.198 (inactive) | 0.598 | -0.871 | -4.09 (inactive) | 0.2 (inactive) | 0.406 (inactive) |
| COC(=O)[C@]1(CCS(=O)(=O)c2ccccc2)N=C(c2ccc(OCCCO)cc2)O[C@@H]1c1ccccc1N=[N+]=[N-] | 1.48 (inactive) | 0.836 | -2.36 | -3.34 (inactive) | -0.265 (inactive) | -0.364 (inactive) |
| C=CCNC(=O)[C@H]1[C@@H]2C(=O)O[C@@H](c3ccccc3)[C@@H](c3ccccc3)N2[C@@H](c2ccccc2OCCO)[C@]12C(=O)N(C(=O)OCCOC)c1ccc(C#CC3(O)CCCCCC3)cc12 | 0.892 (inactive) | 0.712 | -2.15 | -0.807 (inactive) | -0.485 (inactive) | -0.428 (inactive) |
| COC(=O)C/C=C/C[C@]1(O)C(=O)N(C)c2ccccc21 | 0.0625 (inactive) | 0.804 | -0.306 | -1.32 (inactive) | -0.866 (inactive) | -0.467 (inactive) |
| O=C1N(CCS(=O)(=O)c2ccccc2)c2ccccc2[C@H]2OC(c3ccc(OCCCO)cc3)=N[C@@]12Cc1ccccc1 | 3.13 (inactive) | 0.832 | -1.92 | -0.41 (inactive) | -0.37 (inactive) | 0.158 (inactive) |
| CC1=C2[C@@H](CCc3ccccc3)OB(O)C[C@@H]2[C@@H]2C(=O)N(C)C(=O)[C@@H]2C1 | 0.796 (inactive) | 0.472 | 0.278 | -5.07 (inactive) | 0.0183 (inactive) | 0.0905 (inactive) |
| C=CCC(OC(C)=O)[C@@H]1[C@@H](N(Cc2cc3ccccc3o2)C(=O)Cc2ccc(F)cc2)c2cc(OCCCO)ccc2N1C(=O)Cc1ccc2ccccc2c1 (some centres undefined) | -0.0865 (inactive) | -0.507 | 0.694 | -1.9 (inactive) | 0.725 (inactive) | 0.113 (inactive) |
| CCOC(=O)C=Cc1cccc(C)c1O | 2.79 (inactive) | 0.159 | -1.44 | 0.534 (inactive) | -0.193 (inactive) | 0.0058 (inactive) |
| COc1ccc([Si](C)(C)[C@@H]2[C@@H](CCO)O[C@]3(C(=O)N(Cc4ccccc4)c4ccc(NC(=O)[C@H](C)O)cc43)[C@H]2C)cc1 | 0.816 (inactive) | 0.606 | -2.83 | -6.12 (inactive) | -0.178 (inactive) | -0.305 (inactive) |
| COC(=O)C(CC#Cc1ccc2c(c1)[C@]1(C(=O)N2)[C@H](c2ccc(O)cc2)N2[C@H](c3ccccc3)[C@H](c3ccccc3)OC(=O)[C@H]2[C@@H]1C(=O)NC[C@H](O)c1ccccc1)C(=O)OC | 0.646 (inactive) | 0.42 | 0.452 | -3 (inactive) | -0.0427 (inactive) | -0.171 (inactive) |
| COCCCNC(=O)[C@@]1(Sc2ccc(C)cc2)CC(=O)N(C2Cc3ccccc3C2)[C@@H]1c1ccc(CO)cc1 | 0.33 (inactive) | 0.446 | -1.52 | -3.56 (inactive) | -0.0691 (inactive) | 0.0579 (inactive) |
| CCC1=C2CN(Cc3ccccc3)[C@@H](C(=O)Cc3ccccc3)C2C=CCC1 (some centres undefined) | 0.932 (inactive) | 0.758 | -1.75 | -4.07 (inactive) | 0.313 (inactive) | -0.119 (inactive) |
| Cc1ccc(S[C@]2(C(=O)NCc3ccccc3)CC(=O)N(C3CCCCC3)[C@@H]2c2ccc(CO)cc2I)cc1 | 0.2 (inactive) | 0.742 | -2.17 | -2.37 (inactive) | 0.355 (inactive) | 0.557 (inactive) |
